# ChEMBL document CHEMBL1157539, “Thousands of chemical starting points for antimalarial lead identification” (Nature, 2010)
# Tests used:
# Format in all cases: functional
# Plasmodium falciparum [1] = experiment: GSK_TCMDC: Inhibition of Plasmodium falciparum 3D7 in whole red blood cells, using parasite LDH activity as an index of growth. Test compounds present at 2uM
# Plasmodium falciparum [2] = experiment: GSK_TCMDC: Inhibition of Plasmodium falciparum Dd2 in whole red blood cells, using parasite LDH activity as an index of growth. Test compounds present at 2uM
# HepG2 = experiment: GSK_TCMDC: Percent inhibition of human HepG2 cell line. Test compounds present at 10uM.
Structure (SMILES),Inhibition (Plasmodium falciparum [1]),Inhibition (Plasmodium falciparum [2]),Inhibition (HepG2)
Cc1cc(Nc2cccc(C#N)c2)nc(Nc2ccccc2C)n1,95%,46%,10%
O=C(Nc1ccc(CN2CCN(S(=O)(=O)c3ccc(Cl)s3)CC2)cc1)c1cccs1.O=C(O)C(F)(F)F,92%,87%,14%
NS(=O)(=O)c1cccc(-c2ccc3c(O)ncnc3c2)c1,99%,100%,6%
Cc1cc(C)c(C(=O)Nc2ccc3nc(C)cc(N)c3c2)c(C)c1.Cl,84%,14%,12%
O=C(O)C(F)(F)F.O=C1CCCN1CCCNCc1ccc(-c2cccc(-c3nc4cc(C(F)(F)F)ccc4[nH]3)c2)cc1,100%,98%,14%
O=C(O[C@@H]1CN[C@H](C#Cc2cc3ncnc(Nc4ccc5c(cnn5Cc5cccc(F)c5)c4)c3s2)C1)N1CCCC1,86%,56%,9%
COc1ccc2ncc(F)c(CCN3CC4CCCC4(CNCc4ccc5c(n4)NC(=O)CS5)C3)c2n1.Cl (stereo unspecified),87%,28%,18%
CS(=O)(=O)c1ccc(CNCc2cccc(-c3cccc(-c4nc5cc(F)ccc5[nH]4)c3)c2)cc1.O=C(O)C(F)(F)F,100%,84%,11%
CC(C)(C)c1ccc(CN2CCC(NC(=O)c3ccc(-c4cccc(Cl)c4)s3)CC2)cc1.O=C(O)C(F)(F)F,99%,47%,36%
CCOc1ccc(C=CC(=O)Nc2ccc3nc(N4CCN(C)CC4)cc(C)c3c2)cc1OC,100%,70%,0%
Cc1cccc2nc(-c3ccc(-c4cccc(CNCc5ccc(S(C)(=O)=O)cc5)c4)s3)[nH]c12.O=C(O)C(F)(F)F,100%,91%,31%
O=C(O)C[C@H](NC(=O)[C@@H]1CCCN1C(=O)c1cccc(-c2ccc(Cl)c(Cl)c2)c1)C(=O)O,84%,0%,0%
O=C(/C=C/c1ccc(Cl)c(Cl)c1)NCCCCCN1CCC(NC(=O)c2ccc(F)cc2F)CC1,96%,11%,17%
CC(C)(C)c1ccc(CN2CCC(NC(=O)c3ccc(-c4ccccc4F)s3)CC2)cc1.O=C(O)C(F)(F)F,85%,37%,36%
O=C(/C=C/c1ccc(Cl)c(Cl)c1)NCC[C@@H]1C[C@H]1CCN1CCC(c2c[nH]c3ccccc23)CC1,96%,22%,98%
Br.CCCN(CCCCCCNCCc1ccc(Cl)cc1)CCc1ccc(O)c(O)c1,91%,11%,26%
CN1C(C)(C)CC(NC(=O)c2ccc(-c3cc4cc(Cl)c(Cl)cc4[nH]3)o2)CC1(C)C,100%,43%,21%
COc1ccc(C2CC(=O)C3=C(C2)NC(C)=C(C(=O)OC2CCCC2)C3c2ccc(O)cc2)cc1OC (stereo unspecified),97%,92%,0%
CC(C)(C)c1ccc(NC(=O)c2cccc(CN3CCCN(Cc4cccc(Cl)c4)CC3)c2)cc1.O=C(O)C(F)(F)F,85%,30%,61%
Clc1ncnc2scc(-c3ccc(Br)cc3)c12,95%,96%,0%
CC1(C)[C@H]2CC[C@@H](CNc3nc(NCCc4c[nH]cn4)nc(Nc4ccc5c(c4)OCO5)n3)[C@@H]1C2,100%,88%,3%
CC(C)COc1ccc(Cl)cc1Cc1ccc(-c2nc3ccc(C(F)(F)F)cc3[nH]2)o1,97%,51%,14%
COc1ccc(Cn2c(Nc3cccc(C(F)(F)F)c3)nc3cc(C(=O)NCCN4CCCC4)ccc32)cc1Cl,97%,54%,11%
COc1ccc2nc(C)cc(Nc3ccc(Oc4ccc(Br)c5ccccc45)c(Cl)c3)c2c1,100%,100%,100%
Cn1nccc1C(=O)NCCNCc1cccc(-c2ccc(-c3nc4cc(C(F)(F)F)ccc4[nH]3)s2)c1.O=C(O)C(F)(F)F,100%,99%,36%
CCc1cccc(-n2c(=O)c3cccnc3n2CC(=O)NCc2ccccc2Cl)c1,98%,19%,25%
COc1ccc(NC(=O)c2ccc(-c3cc(NC(=O)c4ccnc(N5CCCC5)c4)ccc3C)s2)cc1N1CCN(C)CC1.O=C(O)C(F)(F)F,100%,100%,15%
